# In PubChem BioAssay (Tox21):
# Inconclusive results are not listed. A call without a number means that no potency is given here. Active and inactive are the calls of the source. The call rests on the fitted dose curve.
# Assay: p53 small molecule agonists, cell-based qHTS assay with human liver microsomes (AID 1963577);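 further: p53 response element beta-lactamase reporter cells with liver microsomes plus NADPH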
# Conditions: HCT-116 p53RE-bla with human liver microsomes, ratio, 16 h; series mostly up to 66 µM
# From the text: National Center for Advancing Translational Sciences [NCATS]
# Division of Preclinical Innovation [DPI]
# U.S. Environmental Protection Agency [EPA]
# National Institutes of Environmental Health Sciences [NIEHS]
# National Toxicology Program [NTP]
# U.S. Food and Drug Administration [FDA]
# p53, a tumor suppressor protein, is activated following cellular insult, including DNA damage and other cellular stresses. The activation of p53 regulates cell fate by inducing DNA repair, cell cycle arrest, apoptosis, or cellular senescence. The activation of p53, therefore, is a good indicator of DNA damage and other cellular stresses. […] The activation of the reporter gene under culture conditions can be detected by fluorescence intensity.
# Tox21 Assay Protocol Summary:
# The p53RE-bla cells were dispensed at 4,000cells/3ul/well in 1536-well black-clear bottom plates. After the assay plates were incubated at 37 C, 5% CO2 incubator for 5 hours, 23 nL of compounds dissolved in DMSO, positive controls or DMSO only was transferred to the assay plate. Following compound addition, 3 uL of human liver microsomes (XenoTech, Kansas City, KS) at final concentration of 0.5 mg/mL and 1uL of Beta-Nicotinamide adenine dinucleotide 2-phosphate (NADPH) at final concentration of 0.5 mg/mL were transferred to the assay plate. The plates were incubated at 37 C for 16 hours. 1 uL of LiveBLAzer detection mixture was added to each well and the plates were incubated at room temperature in the dark for 2 h.
row,Structure (SMILES),Potency
1,C1=CCC2CC=CC2C1 (stereo not given),inactive
2,OCC1CC2CC1C1CCC(CO)C21 (stereo not given),inactive
3,CCC1CCCCC1,inactive
4,O=C1OC[C@H](Cc2cccc(O)c2)[C@H]1Cc1cccc(O)c1,inactive
5,N=C(N)c1ccc2cc(OC(=O)c3ccc(N=C(N)N)cc3)ccc2c1,inactive
6,Cc1ccc(C(C)c2ccc(C)c(C)c2)cc1C,inactive
7,NS(=O)(=O)c1ccc(N2CCCCS2(=O)=O)cc1,inactive
8,Cc1oc(C)c(C(=O)Nc2ccccc2)c1C,inactive
9,C[C@@H]1CCC[C@H](C)N1CCCC(O)(c1ccccc1)c1ccccn1 (stereo not given in full),inactive
10,COC(=O)c1ccc(C)cc1C1=NC(C)(C(C)C)C(=O)N1 (stereo not given),inactive
11,NC(=O)c1ccc([N+](=O)[O-])cc1Cl,inactive
12,Cc1cc(C)cc(OCC2CNC(=O)O2)c1 (stereo not given),inactive
13,C=C(C)C(=O)OCCCCCCCCCCCCC,inactive
14,COc1ccccc1N=Nc1c(S(=O)(=O)O)cc2cc(S(=O)(=O)O)cc(NC(C)=O)c2c1O,inactive
15,Cc1cccc(N(C)C(=S)Oc2ccc3ccccc3c2)c1,inactive
16,FC(F)(F)C(F)(F)C(F)(F)C(F)(F)C(F)(F)C(F)(F)CCI,inactive
17,NC(=O)NNc1ccccc1,inactive
18,O=C(O)c1ccc(CO)o1,inactive
19,O=C1CCC(=O)N1,inactive
20,CCN(CC)C(=O)C1CN2CCc3cc(OC)c(OC)cc3C2CC1OC(C)=O (stereo not given),inactive

row,Structure (SMILES),Potency
1,CCOC(=O)OC(=O)OCC,inactive
2,O=C(O)CCCCCCCCCCCC(=O)O,inactive
3,CC(C)CNCC(C)C,inactive
4,FC(F)(F)/C(=N\OCC1OCCO1)c1ccc(Cl)cc1,inactive
5,[Cl][Eu]([Cl])[Cl],inactive
6,NC(=O)c1ccccc1Cl,inactive
7,CCCc1ccc(N)cc1,inactive
8,OCC#CCO,inactive
9,CC[C@H](C)[C@H](N)C(=O)O,inactive
10,CCOC(=O)NCCC[Si](OCC)(OCC)OCC,inactive
11,C[N+](C)(C)CC(O)CCl (stereo not given),inactive
12,CC(N)CN (stereo not given),inactive
13,CC(=O)OCCc1ccccc1,inactive
14,CC(=O)CC(C)(C)C1CCCCC1,inactive
15,CCC(C)SSC(C)CC (stereo not given),inactive
16,CN(C)c1ccc(C(=C2C=CC(=[N+](C)C)C=C2)c2ccc(N(C)C)cc2)cc1,inactive
17,CC(C)(C)OC(=O)c1cccc(N)c1,inactive
18,CC1COc2ccccc2N1 (stereo not given),inactive
19,CCCCCCOC(=O)C(C)CC (stereo not given),inactive
20,Cc1ccc(C=O)cc1,inactive
